Common to all, as to experiment: NCI-60 one-dose screen, 48 h (100 = growth as untreated, 0 = no growth, -100 = all killed)
Assay [1] has as its system NCI-H23 lung. The note with it: 10 µM unless noted.
The subject of assay [2] is NCI-H226 lung. The note with it: 10 µM unless noted.
For assay [3], the system named is NCI-H322M lung. The note with it: 10 µM unless noted.
The subject of assay [4] is HOP-62 NSCLC. The note with it: 10 µM unless noted.
Assay [5] relates to NCI-H460 lung. The note with it: 10 µM unless noted.
The test system of assay [6] is HOP-92 NSCLC. As to conditions: 10 µM unless noted.
Assay [7] has as its system NCI-H522 lung. As to conditions: 10 µM unless noted.
For assay [8], the system named is A549/ATCC NSCLC. As to conditions: 10 µM unless noted.
The subject of assay [9] is 786-0 renal. As to conditions: 10 µM unless noted.
The subject of assay [10] is COLO 205 colon. As to conditions: 10 µM unless noted.
Assay [11] relates to DU-145 prostate. The note with it: 10 µM unless noted.
The subject of assay [12] is MALME-3M melanoma. The note with it: 10 µM unless noted.
Assay [13] has as its system MDA-MB-231 breast. The note with it: 10 µM unless noted.
The test system of assay [14] is RXF 393 renal. As to conditions: 10 µM unless noted.
Assay [15] has as its system SF-268 CNS. The note with it: 10 µM unless noted.
Assay [16] has as its system SF-295 CNS. The note with it: 10 µM unless noted.
Assay [17] has as its system SF-539 CNS. The note with it: 10 µM unless noted.
Assay [18] deals with M14 melanoma. As to conditions: 10 µM unless noted.
Assay [19] deals with K-562 leukemia. The note with it: 10 µM unless noted.
Assay [20] relates to UACC-257 melanoma. The note with it: 10 µM.

Compounds without any hit were thinned out: in the full panel of roughly 83,000, 20% have a hit.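 Note: values are percent growth. 100 is the growth of untreated cells, values between 100 and 0 indicate rising inhibition; between -100 and 0 indicates cell death.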 Unmarked numbers belong to inactive results. Active and inactive are the calls of the source. The calls were made as follows: active = growth percent below 10; inactive = the rest.

On to `COc1cc2c3c(n(CCCNC4CCCC4)c(=O)c2cc1OC)-c1cc2c(cc1C3=O)OCO2`, for which the growth is -62.8% (active) in assay [1]; 80.5% in assay [2]; 6.3% (active) in assay [3]; -78% (active) in [4]; -74.4% (active) in [5]; 103% in assay [6]. In addition, the growth in assay [7] is 54.6%; in assay [8] it was -78.8% (active); in [9] it was -87.9% (active); in assay [10], -89.9% (active); in assay [11], -78.5% (active); in [12], -75% (active). The growth in assay [13] was -76.6% (active); in assay [14], 49.7%; in assay [15], -42.7% (active); in assay [16] it was -76.8% (active); in assay [17] it was -85.4% (active); in assay [18], -88.9% (active).
`NCCN1CCN(c2nc(-c3ccccc3)nc3nc(-c4ccccc4)oc23)CC1`: the growth is -42.7% (active) in [1]; -57.6% (active) in assay [2]; -41.4% (active) in assay [3]; 0.341% (active) in [4]; -67.7% (active) in [5]; 58.9% in assay [6]. The growth in assay [7] was -13.1% (active); in [9], -83.3% (active); in assay [10] it was -44.7% (active); in [11] it was -79% (active); in assay [19], 6.56% (active); in [12], -68.8% (active). Also, the growth was -74.5% (active) in assay [13]; 49.6% in assay [14]; -64.7% (active) in [15]; -83.6% (active) in assay [16]; -87.6% (active) in [17]; 93.4% in assay [20].
Consider `C#C[C@]1(O)CC[C@H]2[C@@H]3CC=C4c5sc(C6CCOCC6)nc5CC[C@]4(C)[C@H]3CC[C@@]21C`, for which the growth in assay [1] is 74.4%; in assay [2], 82.5%; in [3] it was 84.1%; in assay [4] it was 90.5%; in [5] it was 79.8%; in [6], 103%. The growth in assay [7] is 80.8%; in [9] it was 62.7%; in assay [10] it was 103%; in assay [11] it was 97.9%; in assay [19], 13.2%; in [12], 88.8%. The growth in [13] was 73.9%; in assay [14] it was 4.95% (active); in assay [15], 91.2%; in assay [16] it was 37.8%; in assay [17], 56.5%; in assay [20] it was 78.3%. Also, in assay [18], the growth is 59.8%.
Regarding `O=C(COc1ccc(C2SCC(=O)N2c2ccc(F)cc2)cc1)c1ccccc1` (stereo unspecified), the growth in assay [1] is 95.6%; in assay [2] it was 91.7%; in [3], 98.3%; in assay [4] it was 95.5%; in assay [5] it was 108%; in [6], 76.7%. Besides, the growth in assay [7] was 84.1%; in [9], 102%; in assay [10], 112%; in assay [11] it was 104%; in [19], 91.6%; in assay [12] it was 97.9%. Also, the growth in assay [13] was 81.4%; in [14] it was 102%; in assay [15], 89.4%; in assay [16], 94.5%; in assay [17] it was 102%; in [20], 100%. Further, in assay [18], the growth is 93.6%.
As to `C#C[C@]1(O)CC[C@H]2[C@@H]3CC=C4c5sc(-c6ccccn6)nc5CC[C@]4(C)[C@H]3CC[C@@]21C`, the growth was 81.2% in assay [1]; 94.4% in [2]; 90.6% in assay [3]; 77.5% in assay [4]; 75.9% in [5]; 110% in assay [6]. For the same compound, the growth in assay [7] was 91.6%; in [9], 24.5%; in assay [10] it was 90.9%; in [11], 90.2%; in [19], 31.9%; in assay [12], 81.9%. In addition, the growth in assay [13] was 78.6%; in assay [14], -34.4% (active); in assay [15] it was 82.4%; in assay [16], -37.3% (active); in [17] it was 30.9%; in assay [20], 70.5%.
Consider `C=CCn1c(SCC(=O)Nc2cccc(C(=O)/C=C/c3cc(OC)c(OC)c(OC)c3)c2)nc2ccccc2c1=O`, for which the growth is 24.4% in assay [1]; 75.8% in assay [2]; 67.1% in assay [3]; 45.8% in assay [4]; 16.8% in assay [5]; 48.4% in assay [6]. In addition, the growth was 80.2% in assay [8]; 43.7% in assay [9]; 108% in assay [10]; 13.7% in assay [11]; 71% in assay [12]; 29.5% in [13]. Further, the growth in assay [14] was 17.1%; in [15], 70.3%; in [16], 83.5%; in assay [17], 21.1%; in assay [20], 80.9%; in [18] it was 63%.
For `O=C1C[C@@H](c2ccccc2)Oc2c(Cc3ccccc3O)c(O)c(Cc3cc(Cc4cc(Cc5ccccc5O)ccc4O)ccc3O)c(O)c21`, the growth in [1] was 94.7%; in assay [2], 86%; in assay [3], 110%; in assay [4] it was 97.4%; in assay [5], 104%; in assay [6], 78%. The growth in [8] was 101%; in assay [9], 100%; in assay [10], 111%; in assay [11], 102%; in [19], 99.8%; in [12], 95%. The growth was 82.4% in [13]; 94.7% in [14]; 85.2% in assay [15]; 102% in [16]; 101% in [17]; 88.6% in assay [18].
On to `CS(=O)(=O)c1ccc2c(c1)c1c(n2S(=O)(=O)c2ccc(Cl)cc2)CCCC1`, for which the growth in assay [1] is 36.3%; in assay [2] it was 53.6%; in [3], 49.1%; in assay [4] it was 38.5%; in assay [5], 9.54% (active); in assay [6], 32.7%. The growth in assay [7] is -44.5% (active); in assay [9] it was 40.4%; in assay [10] it was -36.3% (active); in [11], 22.9%; in [12], 54.5%; in [13], 29.8%. Besides, the growth is -0.699% (active) in assay [14]; 63.3% in assay [15]; 21% in [16]; 2.97% (active) in assay [17]; 60.6% in assay [20]; 26.3% in [18].

Source of the values: PubChem BioAssay (NCI).
